# Screening data deposited in PubChem BioAssay by National Center for Advancing Translational Sciences (NCATS).
# TGFb inhibitor – qHTS for Inhibitors of TGF-b | HepG2 CAGA-GFP TGF-b/SMAD3 reporter, GFP fluorescence, 18 h; TGF-beta stimulated, 500 pg/mL final | Potency, µM (doses to about 46.1 µM), for the others: top-dose activity, negative = inhibition, most hits filed as inhibitors | 410,000 tested, 1.2% active | AID 588855, 2011; also: % is scaled to controls: 0 for no effect and ±100 for the full control effect; nearly all actives have a fitted effect of over 65% in size
#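 Inhibition of TGF-beta-driven CAGA-GFP reporter expression in HEPG2 cells is measured by cellular GFP fluorescence after 18 h stimulation with 500 pg/mL recombinant TGF-beta in 1% FBS medium at 37 degrees C.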
# ATXN viability – Viability Counterscreen for Primary qHTS for Inhibitors of ATXN expression; S2 cells (HEK-293 line with an ATXN2-luciferase reporter) viability, CellTiter-Fluor protease fluorescence, 24 h; Potency, µM (top dose mostly 56.7 µM), hits mostly cytotoxic; 400,000 tested, 0.49% active; AID 651635, 2014; also: nearly all actives have a fitted effect of over 40% in size
# ATXN2 expr inh – Primary qHTS for Inhibitors of ATXN expression | HEK-293 ATXN2-luciferase reporter, luminescence, 24 h | Potency, µM (highest dose often 57 µM), inactives show at the highest dose activity change, negative = inhibition, hits mostly inhibitors | 360,000 tested, 0.72% active | AID 1745845, 2022; also: % is scaled to controls: 0 for no effect and ±100 for the full control effect; nearly all actives have a fitted effect of over 55% in size
#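 qHTS (up to 57 uM final) was run with 24 h compound exposure of reporter cells at 37 °C. Each well was multiplexed: SteadyGlo luminescence measured ATXN2-luciferase expression after a fluorogenic Gly-Phe-AFC viability readout (25 uM final).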
# HepG2 tox – qHTS for Inhibitors of TGF-b: Cytotox Counterscreen; Potency, µM (highest dose often 46.1 µM), inactives show top-dose activity change, negative = cytotoxicity, usual class: cytotoxic; HepG2 CAGA-GFP viability, ATP luminescence, 18 h; AID 588856, 2011; 410,000 tested, 0.76% active
#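 HepG2 CAGA-GFP cells (1000/well, DMEM with 1% FBS) received compound, then TGF-beta at 500 pg/mL final, and were incubated 18 hours at 37 degrees C. Viability was read by CellTiter-Glo luminescence. Media-only wells were set as complete cell-killing and DMSO as no toxicity.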
# HT1080 IDH1KD tx – qHTS for induction of synthetic lethality in tumor cells producing 2HG: qHTS for the HT-1080-IDH1KD cell line; HT-1080 IDH1 knockdown viability, ATP luminescence, 48 h; Potency, µM (doses to about 46.1 µM), inactives show at the highest dose activity, negative = toxicity, usual class: cytotoxic; 360,000 tested, 2% active; AID 686971, 2013;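 also: 0% = DMSO wells and -100% = cell-free medium wells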
#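 IDH1KD HT-1080 cells, 750/well, RPMI + 5% FBS; compound pinned after 2 h settling; 48 h, 37 °C; CellTiter-Glo luminescence; % activity normalised to DMSO and no-cell wells; curves fitted, classed by r2 and efficacy.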
# HT1080NT lethal – qHTS for induction of synthetic lethality in tumor cells producing 2HG: qHTS for the HT-1080-NT fibrosarcoma cell line | HT-1080-NT fibrosarcoma viability, CellTiter-Glo ATP luminescence, 48 h | Potency, µM (doses to about 46.1 µM), inactives show top-dose activity, negative = less viability, actives largely listed as cytotoxic | 360,000 tested, 1.6% active | AID 686970, 2013;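 also: NT is the 2HG producing partner of a matched IDH1 knockdown line; 0% = DMSO-treated cells and -100% = media-only wells without cells; nearly all actives have a fitted effect of over 55% in size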
#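 Compounds were tested in concentration-response format on HT-1080-NT cells for 48 hours at 37 degrees C. Cell viability came from CellTiter-Glo luminescence; curves were classified by r2, response magnitude and activity.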
# * hit, by the source's call; i = inactive; ? = inconclusive; nt = no result given; [ ] = dose if it differs, or a comment. Compounds with a hit are over-represented: about 3.8% of the library has one in this group of screens. Calls follow the shape of the dose curve; as a rule, active = well fitted curve in the direction sought with a large enough effect; inconclusive = small, poorly fitted or top-dose-only effect, or another doubt; inactive = no such curve, though single readings can be large; an effect the other way counts as inactive or inconclusive. Potency is read from the fitted curve at half-maximal effect.
SMILES,TGFb inhibitor,ATXN viability,ATXN2 expr inh,HepG2 tox,HT1080 IDH1KD tx,HT1080NT lethal
CCC(=O)Nc1sc2c(c1C#N)CCC2,15%,i,-13%,-66%,0%,12%
Cc1ccc(Cl)cc1-c1cc(C(=O)NCc2cc(C(F)(F)F)cc(C(F)(F)F)c2)[nH]n1,11µM*,?,?,-50%,?,?
O=C(CCc1ccc(Oc2cc([N+](=O)[O-])cc([N+](=O)[O-])c2)cc1)N1CCCCCC1,18µM*,i,?,-38%,-14%,-13%
COc1ccc2nc(NC(=O)c3nc(S(=O)(=O)Cc4ccccc4F)ncc3Cl)sc2c1,?,nt,nt,-99%,nt,nt
O=C(CCl)N1CCN2C(=O)c3ccccc3C12c1ccc(Cl)cc1 (stereo unspecified),?,nt,?,-54%,8.2µM*,9.2µM*
CCC1CC=CC2C1C(=O)N(Cc1ccccc1)C2c1cccc([N+](=O)[O-])c1 (stereo unspecified),10µM*,nt,nt,-78%,nt,nt
O=c1oc2cc(OCc3c(F)cccc3Cl)ccc2cc1-c1ccccn1,23%,i,23%,3%,9%,16%
Cc1ccc2c(c1)CN(CCNC(=O)c1ccc3nc(C)[nH]c3c1)CC(C)O2 (stereo unspecified),nt,i,nt,nt,nt,nt
COc1ccccc1C1=NOC(COc2ccc3c(C)cc(=O)oc3c2)C1 (stereo unspecified),?,i,-8%,-12%,0.73µM*,0.92µM*
Nc1ccc(/C=C/c2nc3ccccc3s2)cc1,0%,nt,nt,-13%,nt,nt
COc1ccc(NC(=O)c2c(C)oc3ccc(O)c(CN4CCC(C)CC4)c23)cc1Cl,13µM*,14µM*,-19%,10µM*,nt,nt
COc1ccc(Br)cc1CN(C)CC(O)COc1ccc(Br)cc1 (stereo unspecified),?,i,?,18µM*,?,21µM*
Clc1ccc(/C=C/c2ccncc2)cc1Cl,?,nt,nt,-54%,nt,nt
Cc1c(C(=O)NCc2cccc(Cl)c2)sc2ncnc(N(C)C3CCCCC3)c12,?,i,?,5%,nt,nt
CCCCCCN1C[C@H](O)[C@@H](n2cc(-c3ccc(F)cc3)nn2)C[C@@H]1c1ccccc1,?,18µM*,-33%,-102%,?,?
COc1ccc(COc2ccsc2C(=O)Nc2ccc(Cl)cc2)cc1,-13%,?,-25%,-54%,?,?
CCOC(=O)N1CCN(Cc2ccc3c(c2)CN(C(=O)c2noc4c2CCCC4)CCO3)CC1,nt,i,nt,nt,nt,nt
OC[C@@H]1CN(Cc2cccc(C(F)(F)F)c2)C[C@H](n2cnc3c(NCc4ccc(F)cc4)ncnc32)O1,?,?,?,-2%,21µM*,?
CCOC(=O)c1ccc2c(c1)n(CC)c(/C=C/N(C)c1ccccc1)[n+]2CC,0%,i,-33%,-17%,?,6.5µM*
C(=C\c1ccnc2ccccc12)/c1ccc2c(c1)OCO2,8%,nt,nt,-4%,nt,nt
O=[N+]([O-])c1cc(Cl)cc(/C=N/Nc2nc3ccccc3s2)c1O,8%,?,?,-12%,18µM*,21µM*
CCCCn1c(C(C)NC(=O)c2ccccc2)nc2ccccc21 (stereo unspecified),?,i,-3%,-21%,nt,nt
C[n+]1cccc(O)c1SCc1ccccc1,?,14µM*,?,-64%,23µM*,-25%
O=C(Nc1nccs1)c1cccc(N2C(=O)c3cccc4c([N+](=O)[O-])ccc(c34)C2=O)c1,-26%,?,?,-9%,16µM*,21µM*
CCOC(=O)c1oc2ccc(CNC3CCCCC3)c(Cl)c2c1C,?,i,-34%,-52%,-18%[9.24 µM],11µM*
SMILES,TGFb inhibitor,ATXN viability,ATXN2 expr inh,HepG2 tox,HT1080 IDH1KD tx,HT1080NT lethal
COc1ccc(C(=O)Nc2ccc(NC(=O)c3cccc(F)c3)cn2)cc1,-22%,i,-15%,-29%,-3%,1%
Cc1nc([N+](=O)[O-])c(Br)n1Cc1ccc(Cl)c(Cl)c1,?,20µM*,nt,-118%,?,?
O=S(=O)(NCc1ccc(F)cc1)c1ccc2[nH]c3c(c2c1)CCCC3,18µM*,?,0%,-103%,nt,nt
CC(C)OCc1cc(CN2CCN(c3cccc(C(F)(F)F)c3)CC2)c(O)c2ncccc12,1.6µM*,nt,nt,-53%,nt,nt
COC(=O)C1=C(C(=O)OC)[C@@H]2N(C)c3ccc(OC)cc3[C@@]23C[C@@H](C(=O)OC)N(C(=O)c2ccc(Br)cc2)C3=N1,?,?,?,-29%,?,23µM*
Cc1ccc2c(c1)CCCN2C(=O)c1ccoc1C,18%,i,-23%,-3%,?,22µM*
O=c1c2ccccc2sc2nc(CCl)nn12,?,?,?,-54%,4.6µM*,6.5µM*
COC(=O)[C@@H]1CCCN1C(=O)c1c(OC)cc(=O)n2c1CCN(Cc1cc(OC)ccc1F)CC2,nt,i,nt,nt,nt,nt
COc1ccccc1-c1sc2cc3c(cc2c1-c1ccc(OCCN2CCCCC2)cc1)OCO3,?,?,?,10µM*,?,?
COc1ccccc1CNC(=O)Cc1c(C)c2c(cc(C)c3c(C)coc32)oc1=O,-1%,nt,nt,1%,nt,nt
O=C(NCCc1nnc2n1CCN(Cc1c(F)cccc1F)CC2)c1ccco1,nt,i,nt,nt,nt,nt
